Experimental data taken from PubChem BioAssay AID2283131 (EPA ToxCast).
Records with an inconclusive call do not appear. Activity calls are given as the source filed them. The calls were made as follows: active = hit-call score of the fitted dose curve at least 0.9, where 1 is the maximum; inconclusive = response in the unintended direction; inactive = score below 0.9.

Each compound was assayed against human Bruton's Tyrosine Kinase (BTK), BTK (gene 695) (UniProt Q06187) (assay: NVS_ENZ_hBTK: NovaScreen (NVS) Enzymatic Assay for human Bruton's Tyrosine Kinase (BTK)).
Experimental: NVS_ENZ_hBTK is a biochemical, single-readout assay that uses extracted gene-proteins in a cell-free assay. Measurements were taken 1 hour after chemical dosing in a 96-well plate.NVS_ENZ_hBTK is one of one assay component(s) measured or calculated from the NVS_ENZ_hBTK assay. It is designed to make measurements of enzyme activity, a form of enzyme reporter, as detected with fluorescence intensity signals by Fluorescence and electrophoretic mobility shift technology.Data from the assay component NVS_ENZ_hBTK was analyzed into 1 assay endpoint. This assay endpoint, NVS_ENZ_hBTK, was analyzed in the positive analysis fitting direction relative to DMSO as the negative control and baseline of activity. Using a type of enzyme reporter, loss-of-signal activity can be used to understand changes in the enzymatic activity as they relate to the gene BTK. Furthermore, this assay endpoint can be referred to as a primary readout, because this assay has produced multiple assay endpoints where this one serves a enzymatic activity function. To generalize the intended target to other relatable targets, this assay endpoint is annotated to the kinase intended target family, where the subfamily is non-receptor tyrosine kinase.
Binding assays used specific radioligands (tritiated, iodinated) with non-radioactive competitive displacement ligands in agonist or antagonist protocols (as indicated) and various reference compounds and inhibitors to titrate specific binding to receptors and transporters. Most enzyme assays (CYPs, kinases, phosphatases, proteases, HDACs) used recombinant protein and specific substrates (fluorescence mostly, some colorimetric and radioactive) and inhibitors, followed by a biochemical separation of substrate and product. All assays for the biochemical HTS were initially run in duplicate at a single concentration (10 uM for CYP450 assays and 25 uM for all others). […] Each assay was run with positive and negative controls, and concurrent controls on every plate. The follow-up (secondary) screen tested active chemical-pairs in concentration series, as well as a few additional assays not tested in the primary screen, some selected negative inactives, and several cases re-run in the concentration series for confirmatory purposes.

human Bruton's Tyrosine Kinase (BTK), BTK (gene 695), sequence (Q06187 whole entry, looked up): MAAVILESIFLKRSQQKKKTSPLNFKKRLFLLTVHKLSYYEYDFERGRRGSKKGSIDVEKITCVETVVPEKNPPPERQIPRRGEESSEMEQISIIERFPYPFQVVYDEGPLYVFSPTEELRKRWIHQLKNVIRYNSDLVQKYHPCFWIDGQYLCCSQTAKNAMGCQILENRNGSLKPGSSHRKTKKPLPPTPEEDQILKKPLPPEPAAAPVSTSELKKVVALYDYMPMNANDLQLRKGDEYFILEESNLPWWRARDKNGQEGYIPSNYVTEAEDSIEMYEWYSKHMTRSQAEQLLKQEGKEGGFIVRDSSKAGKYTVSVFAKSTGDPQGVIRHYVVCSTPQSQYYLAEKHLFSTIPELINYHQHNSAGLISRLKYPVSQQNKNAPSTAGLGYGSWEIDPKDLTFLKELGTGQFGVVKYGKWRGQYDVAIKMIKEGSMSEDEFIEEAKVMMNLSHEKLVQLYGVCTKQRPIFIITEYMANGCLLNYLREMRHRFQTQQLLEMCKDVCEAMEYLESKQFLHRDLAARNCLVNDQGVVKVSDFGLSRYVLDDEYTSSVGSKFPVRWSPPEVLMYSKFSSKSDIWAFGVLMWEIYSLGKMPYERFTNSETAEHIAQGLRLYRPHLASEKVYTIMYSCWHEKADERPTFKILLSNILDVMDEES

Compound | outcome | AC50
S=C1NCCN1 | inactive | 
Cc1ccccc1CO[C@@H]1C[C@@]2(C(C)C)CC[C@]1(C)O2 | inactive | 
O=S(=O)(O)C(F)(F)C(F)(F)C(F)(F)C(F)(F)C(F)(F)C(F)(F)C(F)(F)C(F)(F)F |  | 17.4 µM (active)
CNC(=O)Oc1cccc2c1OC(C)(C)O2 | inactive | 
O=[N+]([O-])/N=C1\NCCN1Cc1ccc(Cl)nc1 | inactive | 
N#Cc1c(Cl)c(Cl)c(Cl)c(C#N)c1Cl | inactive | 
CCCOc1nn(C(=O)NS(=O)(=O)c2ccccc2C(=O)OC)c(=O)n1C | inactive | 
Fc1ccc(Oc2ccnc3cc(Cl)cc(Cl)c23)cc1 | inactive | 
O=C(O)C(F)(F)C(F)(F)C(F)(F)C(F)(F)C(F)(F)C(F)(F)C(F)(F)F | inactive | 
